Measured values as given in PubChem BioAssay AID1259421 (Broad Institute, 2018).
Where “and” joins values, the source holds several entries; their conditions need not be identical. Identical values can stand only once. Screen size: about 6,400 compounds; about 610 (9.5%) were called active. Cut-off read from the data, not from the text of the source: active = activity change below about -70%; inconclusive = no clear call, values can overlap the other calls; inactive = above that. The full list was thinned out, with actives kept by preference. Some structures have more than one record in an assay (separate samples or runs), and their calls can disagree.

Experiment: T. gondii ME49Luc in HeLa cells, luciferase assay, 72 h, no IFN-y (AID 1259421)
Settings: stronger effect = lower value, concentration not given here

Row | Structure (SMILES) | activity change, negative = inhibition
1 | COc1ccc(C(=O)Nc2c(Cl)cncc2Cl)cc1OC1CCCC1 | 3.75% (inactive)
2 | O=C(/C=C\n1cnc(-c2cc(C(F)(F)F)cc(C(F)(F)F)c2)n1)NNc1cnccn1 | -78.8% (active)
3 | COC1C=COC2(C)Oc3c(C)c(O)c4c(c3C2=O)C2(C=C(NC(=O)/C(C)=C\C=C/C(C)C(O)C(C)C(O)C(C)C(OC(C)=O)C1C)C4=O)OCC(=O)O2 (stereo not given) | -2.28% (inactive)
4 | O=C(NS(=O)(=O)c1ccc(Br)s1)c1ccc(Cl)cc1Cl | 15.3% (inactive)
5 | C=C[C@@]1(C)CC(=O)[C@]2(O)[C@@]3(C)[C@@H](O)CCC(C)(C)[C@@H]3[C@H](O)[C@H](OC(=O)CCCN3CCN(C)CC3)[C@@]2(C)O1 | -10.4% (inactive)
6 | Nc1ccccc1NC(=O)c1ccc(CNc2nccc(-c3cccnc3)n2)cc1 | -79.8% (active) and -89.7% (active)
7 | NC(=O)CCCCn1ccc(NC(N)=NCC(F)(F)F)n1 | 4.57% (inactive) and 3.01% (inactive)
8 | CC1=CC2C(CC1=O)C(C)=CCC2C(C)C (stereo not given) | 4.22% (inactive)
9 | CCC(C)(C)C(=O)O | 9.3% (inactive)
10 | OCCN1CCN(CC/C=C2/c3ccccc3Sc3ccc(C(F)(F)F)cc32)CC1 | -74.2% (active)
11 | CNC(=O)c1cc(Oc2ccc(NC(=O)Nc3ccc(Cl)c(C(F)(F)F)c3)c(F)c2)ccn1 | -86.3% (active) and -83.6% (active)
12 | O=S(=O)(O)c1ccc(-c2c3nc(c(-c4ccc(S(=O)(=O)O)cc4)c4ccc([nH]4)c(-c4ccc(S(=O)(=O)O)cc4)c4nc(c(-c5ccc(S(=O)(=O)O)cc5)c5ccc2[nH]5)C=C4)C=C3)cc1 | -0.332% (inactive)
13 | CN1c2ccccc2C(=O)N2CCc3c([nH]c4ccccc34)C21 (stereo not given) | -71.6% (active)
14 | CCNC(=O)C1OC(n2cnc3c(N)nc(NCCc4ccc(CCC(=O)O)cc4)nc32)C(O)C1O (stereo not given) | 1.12% (inactive)
15 | CS/C(N)=C(C#N)/C(C#N)=C(\N)SC | 1.99% (inactive) and 0.209% (inactive)
16 | N#Cc1cc2c(OCC(O)CN3CCN(C(c4ccccc4)c4ccccc4)CC3)cccc2[nH]1 (stereo not given) | -30% (inactive)
17 | CC1(C)O[C@H]2CC(=O)OC[C@]23[C@H]2CC[C@@]4(C)[C@H](c5ccoc5)OC(=O)[C@H]5O[C@]54[C@]2(C)C(=O)C[C@@H]13 | 7.46% (inactive)
18 | Oc1cc(O)c2c(c1)O[C@H](c1ccc(O)c(O)c1)[C@@H](O)C2 | 6.21% (inactive) and -16.6% (inactive)
19 | CC(=O)O[C@]1(C(C)=O)CC[C@H]2[C@@H]3C=CC4=CC(=O)CC[C@]4(C)[C@H]3CC[C@@]21C | 8.87% (inactive)
20 | CCOCc1nc2c(N)nc3ccccc3c2n1CC(C)(C)O | 18.1% (inactive)
21 | C=CCn1c(=O)c2cnc(Nc3ccc(N4CCN(C)CC4)cc3)nc2n1-c1cccc(C(C)(C)O)n1 | -82.2% (active)
22 | CCOC(=O)[C@H](CCc1ccccc1)N[C@@H](C)C(=O)N1C(=O)N(C)C[C@@H]1C(=O)O | 6.47% (inactive)
23 | CC(=O)N1CCN(c2ccc(OCC3CO[C@](Cn4ccnc4)(c4ccc(Cl)cc4Cl)O3)cc2)CC1 (stereo not given in full) | -58.1% (inactive)
24 | OCC1OC(n2cnc3c(NC4CCCC4)nc(Cl)nc32)C(O)C1O (stereo not given) | -5.92% (inactive)
25 | CCCC(=O)N1CCCN(c2nc(N)c3cc(OC)c(OC)cc3n2)CC1 | 13% (inactive)

Row | Structure (SMILES) | activity change, negative = inhibition
26 | c1cnc(SCc2cccnc2)nc1 | 15.1% (inactive)
27 | COc1ccc2cc1Oc1ccc(cc1)C[C@H]1c3cc(c(OC)cc3CCN1C)Oc1c(OC)c(OC)cc3c1[C@H](C2)N(C)CC3 | -77.3% (active) and 18.9% (inactive)
28 | C[C@@H]1O[C@@H](Oc2c(-c3cc(O)c(O)c(O)c3)oc3cc(O)cc(O)c3c2=O)[C@@H](O)[C@H](O)[C@H]1O | 8.81% (inactive)
29 | CCN(CC)CCN(Cc1ccc(-c2ccc(C(F)(F)F)cc2)cc1)C(=O)Cn1c(SCc2ccc(F)cc2)nc(=O)c2c1CCC2 | -77.9% (active)
30 | Cc1ccn(-c2cc(Cl)ccc2[C@@H](Oc2cc(-c3ccc(C[C@H](N)C(=O)O)cc3)nc(N)n2)C(F)(F)F)n1 | 16.1% (inactive)
31 | COc1cc(Br)c(S(=O)(=O)Nc2ccc(Cl)c(O[C@@H]3CCN(C)C3)c2)cc1OC | 5.97% (inactive)
32 | O=C(Nc1ccccc1)Nc1ccc(-c2ccc(C(=O)[C@@H]3CCC[C@@H]3C(=O)O)cc2)cc1 | 16.1% (inactive)
33 | Nc1ncnc2c1c(-c1cccc(OCc3ccccc3)c1)cn2C1CC(CN2CCCC2)C1 (stereo not given) | -69.4% (inactive)
34 | O=C(CCCN1CCC(O)(c2cccc(C(F)(F)F)c2)CC1)c1ccc(F)cc1 | 30.3% (inactive)
35 | C[N+]1(C)[C@@H]2CC(OC(=O)C(O)(c3cccs3)c3cccs3)C[C@H]1[C@@H]1O[C@@H]12 (stereo not given in full) | 13.9% (inactive)
36 | O=C(NOCC1CC1)c1ccc(F)c(F)c1Nc1ccc(I)cc1Cl | 11.9% (inactive)
37 | CCCC(=O)O[C@@]1(C(=O)COC(C)=O)CC[C@H]2[C@@H]3C[C@H](F)C4=CC(=O)C=C[C@]4(C)[C@]3(F)[C@H](O)C[C@@]21C | 6.24% (inactive)
38 | CCC[C@H](NC(=O)/C(C#N)=C/c1cccc(Br)n1)c1ccccc1 | -77% (active)
39 | CCCCCCCCO | 2.72% (inactive)
40 | CS(=O)(=O)Nc1cc2occ(NC=O)c(=O)c2cc1Oc1ccccc1 | 15.7% (inactive)
41 | OC1CCC(Nc2ncc3nc(Nc4c(F)cc(F)cc4F)n([C@H]4CCOC4)c3n2)CC1 (stereo not given in full) | -77.1% (active)
42 | CCCCCCCCCCCCCCCCCCc1ccc(C(=O)/C=C/C(=O)O)cc1 | 11.8% (inactive)
43 | O=c1[nH]cnc2c1cnn2[C@@H]1O[C@H](CO)[C@H](O)C1O (stereo not given in full) | 19.3% (inactive)
44 | N#Cc1ccc(C(c2ccc(C#N)cc2)n2cncn2)cc1 | 0.399% (inactive)
45 | COc1ccc(/C=C/C(=O)c2cc(O)ccc2O)cc1 | 13.6% (inactive)
46 | COCCCOc1ccnc(CS(=O)c2nc3ccccc3[nH]2)c1C (stereo not given) | 106% (inactive) and 41.3% (inactive)
47 | C[C@H](NC(=O)/C(C#N)=C/c1ccc(O)c(O)c1)c1ccccc1 | 13.8% (inactive) and 32.8% (inactive)
48 | CC(C)(C)NC(=O)[C@@H]1CC2CCCCC2CN1C[C@@H](O)[C@H](Cc1ccccc1)NC(=O)[C@H](CC(N)=O)NC(=O)c1ccc2ccccc2n1 (stereo not given in full) | 13.2% (inactive)
49 | CC(=O)O/N=C1/C(=O)N(Cc2cc(Cl)ccc2Cl)c2ccc(Cl)cc21 | -78.1% (active)
50 | CC(C)CC(NC(=O)N1CCCCCC1)C(=O)NC(Cc1cn(C)c2ccccc12)C(=O)NC(Cc1ccccn1)C(=O)O (stereo not given) | 5.64% (inactive)

Row | Structure (SMILES) | activity change, negative = inhibition
51 | CC(=O)OCC(=O)[C@@]1(O)CCC2C3CCC4=CC(=O)CC[C@]4(C)C3=CC[C@@]21C (stereo not given in full) | -0.754% (inactive)
52 | Nc1nc(Nc2ccc3c(c2)CC[C@@H](N2CCCC2)CC3)nn1-c1cc2c(nn1)-c1ccccc1CCC2 | -85.1% (active)
53 | Nc1nc2c(ncn2[C@@H]2O[C@@H](CO)[C@@H](O)[C@H]2O)c(=O)[nH]1 | -3.02% (inactive)
54 | CN1CC[C@@H](NC(=O)Nc2ccc(C#N)cc2)C[C@@H]1c1nc2ccccc2[nH]1 | 7.93% (inactive)
55 | NCCCC(N)(C(=O)O)C(F)F (stereo not given) | 7.14% (inactive)
56 | Fc1ccc(-n2cc(CCCCN3CCC4(CC3)OCc3ccccc34)c3ccccc32)cc1 | -77.2% (active)
57 | O=C(O)Cc1ccc(OCCNC[C@H](O)c2ccccc2)cc1 | 15.6% (inactive) and 5.18% (inactive)
58 | COC[C@@H](c1ccc(C(F)(F)F)cc1)N1CCN(C2(C)CCN(C(=O)c3c(C)ncnc3C)CC2)C[C@@H]1C | 5.59% (inactive)
59 | Cc1onc(-c2ccccc2)c1C(=O)N[C@@H]1C(=O)N2[C@@H](C(=O)O)C(C)(C)S[C@@H]12 | 3.42% (inactive)
60 | NC(=O)C1CSSCCC(=O)NC(CCCCN=C(N)N)C(=O)NCC(=O)NC(CC(=O)O)C(=O)NC(Cc2c[nH]c3ccccc23)C(=O)N2CCCC2C(=O)N1 (stereo not given) | 1.76% (inactive)
61 | Fc1ccc2nc(CCC#Cc3ccccn3)cn2c1 | 1.01% (inactive)
62 | Cc1[nH]c2ccccc2c1CCNC(=O)c1cccs1 | 9.58% (inactive)
63 | O=C(Nc1ccc([N+](=O)[O-])cc1O)Nc1ccccc1Br | -48.5% (inactive) and -4.88% (inactive)
64 | COc1cc2nc(N3CCCN(C)CC3)nc(NC3CCN(Cc4ccccc4)CC3)c2cc1OC | -91.5% (active)
65 | N#C/C(=C\c1ccc(O)c(O)c1)C(=O)Nc1ccccc1 | 10% (inactive) and 2.22% (inactive)
66 | Oc1cccc(-c2c3nc(c(-c4cccc(O)c4)c4ccc([nH]4)c(-c4cccc(O)c4)c4nc(c(-c5cccc(O)c5)c5ccc2[nH]5)C=C4)C=C3)c1 | 8.49% (inactive)
67 | CC(O)CN(CCN(CC(C)O)CC(C)O)CC(C)O (stereo not given) | 15.4% (inactive)
68 | CC(C)(c1ccc(O)cc1)c1ccc(O)cc1 | 6.99% (inactive)
69 | Cc1nc2sccn2c(=O)c1CCN1CCC(=C(c2ccc(F)cc2)c2ccc(F)cc2)CC1 | -60.2% (inactive) and 18.5% (inactive)
70 | Nc1nc2c(nc(Br)n2[C@@H]2O[C@@H]3COP(=O)(O)O[C@H]3[C@H]2O)c(=O)[nH]1 | 7.36% (inactive)
71 | CN(CCOc1ccc(CC(Nc2ccccc2C(=O)c2ccccc2)C(=O)O)cc1)c1ccccn1 (stereo not given) | 1.37% (inactive)
72 | CCCSc1nc(N[C@@H]2C[C@@H]2c2ccc(F)c(F)c2)c2nnn([C@@H]3C[C@H](OCCO)[C@H](O)[C@H]3O)c2n1 | 5.35% (inactive)
73 | CCOc1cc2ncc(C#N)c(Nc3ccc(F)c(Cl)c3)c2cc1NC(=O)/C=C/CN(C)C | -84.3% (active)
74 | Nc1ncnc2c1c(-c1cnc3[nH]ccc3c1)nn2C1CCCC1 | -82.4% (active)
75 | CC(C)c1ccc2c(c1)C(N1CCN(CCO)CC1)Cc1ccc(F)cc1S2 (stereo not given) | -37.4% (inactive)
